Assay outcomes as filed in PubChem BioAssay.
D1 agonist: activates the human D1 dopamine receptor | HEK293 T-REx D1 cells, calcium flux, agonist mode | AID 504660 | activation, % at 2 µM | P21728 | actives 1% (n = 360,000); in the data active means activation above about 30%
Target sequence (P21728 whole entry, looked up): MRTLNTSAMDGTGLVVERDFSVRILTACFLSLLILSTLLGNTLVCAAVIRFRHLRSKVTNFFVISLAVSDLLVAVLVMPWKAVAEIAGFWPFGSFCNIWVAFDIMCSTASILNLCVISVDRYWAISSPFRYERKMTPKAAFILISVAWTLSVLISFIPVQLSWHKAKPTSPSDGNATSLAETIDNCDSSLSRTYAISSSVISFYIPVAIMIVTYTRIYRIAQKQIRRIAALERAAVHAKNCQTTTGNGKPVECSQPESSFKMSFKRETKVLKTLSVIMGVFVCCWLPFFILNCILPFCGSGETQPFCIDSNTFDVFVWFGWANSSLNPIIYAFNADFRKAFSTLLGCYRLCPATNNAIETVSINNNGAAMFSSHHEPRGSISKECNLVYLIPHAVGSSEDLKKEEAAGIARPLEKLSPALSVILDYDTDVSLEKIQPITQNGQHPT
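Inducible HEK293 T-REx D1 cells, force-coupled to calcium signalling, were plated at 4000 cells/well with tetracycline and held overnight at 30 C. After no-wash calcium dye loading, compound-evoked calcium rise over 180 s flagged agonists.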
D3 ag: D3 dopamine receptor (human) agonism; P35462; D3R DiscoveRx beta-arrestin cells, luminescence, 90 min; max activation, %; actives 0.58% (n = 410,000); in the data active means max activation above about 30%
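Agonist mode: compounds and dopamine controls were applied to plated cells for 90 min at 37 degrees C after an overnight attachment at 1500 cells/well. Luminescent read-out followed 30 - 60 minutes at room temperature with DiscoveRx detection reagent.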
D1 antagonist: blocks dopamine activation of the human D1 receptor | HEK293 TREx D1 cells, calcium flux, dopamine EC80; hits give low values | activity change, negative = inhibition, % at 10 µM | actives 3.2% (n = 360,000) | AID 504652; in the data active means activity change below about -30%
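Compound effects on dopamine-evoked calcium signalling were measured in tetracycline-induced HEK293 Trex D1 cells. Dopamine at EC80 followed a 180 s compound pre-read, and fluorescence was tracked kinetically for 180 s more.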
D1 PAM: potentiators of human D1 dopamine receptor. potentiation, % at 10 µM. P21728. AID 504651. HEK293 TREx D1 cells, calcium flux, dopamine EC20 potentiation. actives 0.036% (n = 360,000); in the data active means potentiation above about 30%
D3 antag: antagonists of human D3 dopamine receptor; P35462; D3R cells, DiscoveRx beta-arrestin luminescence, antagonist mode; hits give low values; max response, negative = inhibition, %; actives 2.5% (n = 360,000); in the data active means max response below about -50%; inconclusive means no clear call, values can overlap the other calls
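Cells expressing the human receptor were seeded at 1500 cells/well, incubated overnight at 37 degrees C in 5% CO2, then exposed to library compounds with dopamine controls for 90 minutes at 37 degrees C before luminescent detection.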
Each line names hits and unclear results; the compound was inactive in the other large screens. Hits are enriched below; roughly 6.1% of the tested compounds scored in any of these assays.

FC(F)(F)c1cc(Cl)c2nnc(-c3ccccn3)n2c1	none
CC1(C(=O)NS(=O)(=O)c2cccc(F)c2)CCN1C(=O)Cc1cccs1 (stereo not given)	none (no result: D1 agonist, D1 antagonist, D1 PAM)
Cc1ccc(NC(=S)NCC2CCN(C(C)c3ccccc3)C2)cc1C (stereo not given)	D1 antagonist -63
O=C(NN=Cc1c[nH]c2ccccc12)NN=Cc1c[nH]c2ccccc12	none (no result: D1 agonist, D1 antagonist, D1 PAM)
COc1ccc(C(CNC(=O)c2cccc(S(=O)(=O)N(C)c3ccccc3)c2)N2CCCC2)cc1 (stereo not given)	D3 antag -66
CCO[C@@H]1OC(C(=O)NC2CC2)=C[C@H](c2c[nH]c3ccccc23)[C@H]1CCCO	D3 antag -65
FC(F)(F)c1cnc(N2CCCN(C(=S)Nc3ccccc3)CC2)c(Cl)c1	none
Cn1c(SCC(=O)NCc2ccco2)nnc1-c1ccccc1	D1 antagonist -53, D3 antag inconclusive
COc1cccc(NC(=O)C2CCCN(S(=O)(=O)c3cccc4cccnc34)C2)c1 (stereo not given)	D1 antagonist -35
COc1ccccc1NC(=O)C(OC(=O)CNC(=O)c1ccccc1)c1ccccc1 (stereo not given)	none (no result: D3 ag, D3 antag)
Cc1ccccc1Nc1nnc(-c2ccc(C)c(S(=O)(=O)N3CCN(C)CC3)c2)c2ccccc12	none (no result: D3 antag)
O=[N+]([O-])c1ccc(Nc2ccc3ccccc3c2)nc1	D1 antagonist -34, D3 antag -107
O=C1C=C(c2cccc(CO)c2)C[C@@H](c2ccc3c(c2)OCO3)C1	none (no result: D1 antagonist)
CC(C)(C)c1ccc(C(=O)N2CCC2(C)C(=O)NCC(F)(F)F)cc1 (stereo not given)	none (no result: D1 agonist, D1 antagonist, D1 PAM)
CCc1ccc(S(=O)(=O)c2nnn(-c3cccc(C)c3)c2N)cc1	D1 agonist 64, D1 antagonist -30 (no result: D3 antag)
Cc1onc(-c2ccccc2)c1C(=O)NC(=S)NNC(=O)c1ccc(O)cc1O	none
C[C@H](CCC(=O)OCc1cn(CC(=O)c2ccc(O)cc2)nn1)C1CC[C@H]2[C@@H]3CC[C@@H]4C[C@H](O)CC[C@]4(C)[C@H]3C[C@H](O)[C@]12C (stereo not given in full)	D3 ag 43.6 (no result: D1 agonist, D1 antagonist, D1 PAM)
COc1ccc(NC(=O)CCNS(=O)(=O)c2cccc3nsnc23)cc1Cl	none (no result: D3 antag)
CC1CCN(S(=O)(=O)c2cnc(Cl)c(Br)c2)CC1	D1 agonist 56
COc1ccc(S(=O)(=O)NCc2ccc3c(c2)OCO3)cc1OC	D1 antagonist -55
CCOCCOC(=O)c1cccc2c1-c1ccccc1C2=O	none
Cc1onc(-c2ccccc2)c1C(=O)NN1CCOCC1	none (no result: D1 agonist, D1 antagonist, D1 PAM)
C#CCOCCOCCOCCNc1nc(N2CCN(C(=O)CCCCCCCCCCNC(=O)[C@H]([C@@H](C)CC)n3cc(CCCCCN)nn3)CC2)nc(N2CCN(C(=O)CCCCCCCCCCNC(=O)[C@@H]([C@H](C)CC)n3cc(CCCCCN)nn3)CC2)n1	none (no result: D3 ag, D3 antag)
O=C(Nc1nnc(-c2ccco2)o1)c1ccc(Cl)s1	none
CC(C)(C)OC(=O)NCCc1onc(-c2ccccc2F)c1C(=O)O	none (no result: D1 agonist, D1 antagonist, D1 PAM)
Cc1ccc(O)c(CP(=O)(c2ccccc2)c2ccccc2)c1	none
Cc1cc(Cl)ccc1OCC(=O)Nc1ccc2oc(=O)ccc2c1	none
CN(C)c1ccc(/C=C/c2cc[n+]([O-])cc2)cc1	D1 agonist 73 (no result: D3 ag, D3 antag)
COc1ccc(Cl)cc1S(=O)(=O)N1CCN(S(=O)(=O)c2ccc3c(c2)OCCO3)CC1	none (no result: D3 ag, D3 antag)
O=C(/C=C/c1cccc(F)c1)NCc1ccc2c(c1)OCO2	D1 antagonist -35
COc1ccccc1/C=C/C(=O)NCC(=O)N/N=C/c1cc(Br)ccc1OC	D3 antag -71 (no result: D1 antagonist)
O=S(=O)(NCCC1CC1(Cl)Cl)c1ccc(Cl)cc1 (stereo not given)	D1 antagonist -38
CN1CCN(S(=O)(=O)c2ccc(NC(=O)c3cccs3)cc2)CC1	none
COc1cc2[nH]c(C(=O)NCCc3ccccc3)cc2c(OC)c1OC	D3 antag -61
CCc1ccccc1NC(=O)c1cc(S(=O)(=O)N(CC)c2ccccc2)ccc1F	none (no result: D3 antag)
CCN(Cc1ccc(OC)c(F)c1)C(=O)/C=C/c1ccc(S(=O)(=O)N2CCOCC2)cc1	D1 antagonist -41.1
CCN(CC(O)c1cccc(O)c1)C(=O)C12CC3CC(CC(C3)C1)C2 (stereo not given)	D3 antag -78
COc1ccc(S(=O)(=O)c2cnc3cc(OC)c(OC)cc3c2N2CCCC(C)C2)cc1 (stereo not given)	none (no result: D3 antag)
CN1CCC(=NNC(=O)CN(c2ccc([N+](=O)[O-])cc2)S(=O)(=O)c2ccccc2)CC1	none
CC(CCC(C)C(C)(C)C)[C@@H]1CC[C@H]2C3C[C@H](OS(O)(=S)=S)[C@H]4C[C@H](OS(O)(=S)=S)[C@@H](OS(O)(=S)=S)C[C@]4(C)[C@H]3CC[C@]12C (stereo not given in full) (tested in a mixture with another compound)	D3 antag -83.0 (no result: D1 agonist, D1 antagonist, D1 PAM)
CCOc1cc(/C=C2\SC(=S)N(NS(=O)(=O)c3ccccc3)C2=O)ccc1O	none
COc1ccc2c(c1)c1c(c(=O)n(-c3ccccc3C)c(=O)n1CC(=O)N1CCCC1)n2C	none (no result: D3 antag)
Cc1nnc(N=c2ssnc2Cl)o1	D3 antag -83 (no result: D1 antagonist)
Nc1cnccc1C(=O)O	D1 agonist 32
S=C(NCCc1ccccc1)N1CCN(C23CC4CC(CC(C4)C2)C3)CC1	none
CC1CCC2(CC1)NC(=O)N(CC(=O)NC(C)c1ccc(F)c(F)c1)C2=O (stereo not given)	D1 antagonist -35
COc1ccc(NC(=O)CSc2nnnn2C2CC3C=CC2C3)cc1 (stereo not given)	none
CCCCN(CCCC)C(=O)c1c[nH]c2ccc(S(=O)(=O)Nc3cccc(Cl)c3C)cc2c1=O	none (no result: D3 antag)
Cc1cc(C)nc(NCCC(=O)O)n1	D1 antagonist -58
CC(C)C(=O)N1CCN(c2ccc(NC(=O)COc3ccccc3[N+](=O)[O-])cc2)CC1	D1 antagonist -31
O=C1C=CC(=O)N1CCCCCCN1C(=O)C=CC1=O	D3 antag -72
Cc1ccc(NC(=O)CNC(=O)c2cccs2)c(O)c1	none
Cc1cc(C)cc(NC(=O)Cn2cc(C(=O)c3cccs3)c3ccccc32)c1	none (no result: D3 antag)
CCCCNCCCCOc1ccccc1	D3 antag inconclusive
Cc1ccc2c(c1)NC(=O)C(CC(=O)NCCCN1CCN(c3cc(Cl)ccc3C)CC1)O2 (stereo not given)	D3 antag -72
COc1cc(SSc2cc(OC)cc([N+](=O)[O-])c2N)c(N)c([N+](=O)[O-])c1	D3 antag -77
Cc1nnc(SCC(=O)Nc2ccccc2NC(=O)CSc2nnc(C)s2)s1	D1 antagonist -33
COc1ccc(C(=O)N2CCCC2)cc1	none
COc1ccc(-c2[nH]ncc2CN2CCCC(C(=O)c3ccc(OC)cc3OC)C2)cc1 (stereo not given)	D1 antagonist -31
CCCCNC(=S)N=Nc1c(O)[nH]c2ccccc12	D1 antagonist -31
